The target of assay [1] is Arylsulfatase A (Homo sapiens) (UniProt P15289). Description: qHTS screen for enhancers of Arylsulfatase A (ASA1): LOPAC Validation Assay (AID 720538). The procedure, abridged: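 SV40-transformed fibroblasts from an MLD patient (ASA-I179S) were treated with compound for 48 h at 37 C. They were then lysed with 0.5 mM pNCS substrate (final) for 14 h at room temperature and stopped with NaOH; signal read by fluorescence (Ex 525/Em 598 nm), with increase denoting enhanced activity.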
A general note: In qHTS, concentration-response curves come from the screen itself.

Assay [2] can be described thus: qHTS for compounds that reverse cellular toxicity of Amyloid beta (A-beta) peptide in yeast: LOPAC Validation Assay (AID 720559).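 Also: plate controls were DMSO for no effect and equimolar ferric chloride plus clioquinol rescue for full effect.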 The note with it: Potency: rescue of growth toxicity. The gist of the method: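 Yeast expressing toxic A-beta grown with pinned compounds at 30 C for 48 hr. Growth measured as absorbance at 600 nm; data normalized to DMSO and to an equimolar FeCl3/clioquinol mixture as positive control.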

Assay [3] can be described thus: qHTS for Activators of Parkin Expression: LOPAC Validation Assay (NLuc Reporter) (AID 720572; also: potency is read from the fitted curve at half-maximal effect). The gist of the method: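 NLuc signal, read 10 min after reagent and following a prior FLuc read, is normalized to DMSO (0) and positive controls (100%). Cells: neuronal Parkin-promoter coincidence reporter line; compounds tested 7-point, 24 h, 37 C, 5% CO2.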
Assay [4] can be described thus: qHTS for Activators of Parkin Expression: LOPAC Validation Assay (FLuc Reporter) (AID 720573). The procedure, abridged:
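Neuronal cell line stably expressing FLuc/NLuc coincidence reporter under the Parkin promoter, 1,500 cells/well, dosed 24 h after seeding in 7-point series for 24 h at 37 C. FLuc luminescence read; normalized to DMSO and positive control (100%).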

Assay [5] addresses T1, Hexokinase-4 (Homo sapiens) + Glucokinase regulatory protein (Homo sapiens) (UniProt P35557+Q14397). Description: qHTS assay for inhibitors of recombinant human GCK-GKRP interaction: Diaphorase-coupled assay (AID 743205). The gist of the method: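 Compounds pre-incubated 20 min with substrate, then 10 nM GST-GCK with 10 nM FLAG-GKRP added. GCK activity coupled via G6PDH and diaphorase to resorufin (5 mM glucose, 0.4 mM ATP, 0.15 mM NADP+, pH 7.6), read kinetically over 30 minutes at Ex 525/Em 590 nm.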

Assay [6] has as its target T1, Hexokinase-4 (Homo sapiens) + Glucokinase regulatory protein (Homo sapiens). Description: qHTS assay for inhibitors of recombinant human GCK-GKRP interaction: ADP-Glo assay (AID 743206).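 Also: plate controls were DMSO plus enzyme for no effect and no enzyme for full effect.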 The procedure, abridged:
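Pin-transferred compounds meet a 15 nM GST-GCK/15 nM FLAG-GKRP/2 uM S6P mix (dispense concentrations). ATP is then added to 0.4 mM final with 5 mM glucose, and the reaction runs 60 min at room temperature. ADP is quantified luminescently.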

The nature of assay [7]: qHTS Assay for Identifying Gametocytocidal Compounds (AID 743244). Also: potency is read from the fitted curve at half-maximal effect.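 As to max response: % is scaled to controls: 0 for no effect and ±100 for the full control effect; actives lower the fluorescent signal which means gametocytes are killed.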 The note with it: P. falciparum 3D7 stage III-V gametocytes, alamarBlue, 72 h; max response: stronger effect = lower value. The gist of the method:
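Late gametocytes (III–V), P. falciparum 3D7; 72 h drug, then 24 h alamarBlue; resazurin reduction read by fluorescence.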

Assay [8] concerns the target T1, Hexokinase-4 (Homo sapiens) + Glucokinase regulatory protein (Homo sapiens). Description: qHTS assay for inhibitors of recombinant human GCK-GKRP interaction: HTRF assay (AID 743207).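 Also: 0% = DMSO with GCK present and -100% = DMSO wells lacking GCK.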 The procedure, abridged: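 HTRF binding of 5 nM GST-GCK and 5 nM FLAG-GKRP with 2 uM S6P in pH 7.1 Hepes buffer (MgCl2, KCl, DTT, Tween 20, BSA). Anti-FLAG XL665 and anti-GST donor added, 60 min at room temperature; 665/615 nm read, normalized to with- and without-GCK controls.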

“And” between values parts separate entries of the source, which are not always exact repeats. Equal entries are not always repeated. Unmarked numbers belong to inactive results. Results filed as inconclusive are left out. The source made the active and inactive calls. Calls follow the shape of the dose curve; as a rule, active = well fitted curve in the direction sought with a large enough effect; inconclusive = small, poorly fitted or top-dose-only effect, or another doubt; inactive = no such curve, though single readings can be large; an effect the other way counts as inactive or inconclusive.

T1 sequence (P35557 whole entry, looked up): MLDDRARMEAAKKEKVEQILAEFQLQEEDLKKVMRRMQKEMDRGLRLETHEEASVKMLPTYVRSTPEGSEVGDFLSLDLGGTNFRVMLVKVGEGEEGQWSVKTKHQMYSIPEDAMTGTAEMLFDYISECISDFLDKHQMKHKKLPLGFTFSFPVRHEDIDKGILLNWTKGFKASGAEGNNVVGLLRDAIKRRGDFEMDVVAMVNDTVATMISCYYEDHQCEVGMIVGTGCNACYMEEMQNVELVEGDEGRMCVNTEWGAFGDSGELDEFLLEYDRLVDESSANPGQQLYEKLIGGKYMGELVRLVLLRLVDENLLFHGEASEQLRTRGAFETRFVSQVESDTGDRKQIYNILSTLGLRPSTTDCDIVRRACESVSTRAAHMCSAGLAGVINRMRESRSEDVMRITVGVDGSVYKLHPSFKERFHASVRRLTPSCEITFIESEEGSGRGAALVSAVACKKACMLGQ
T1 sequence (Q14397 whole entry, looked up): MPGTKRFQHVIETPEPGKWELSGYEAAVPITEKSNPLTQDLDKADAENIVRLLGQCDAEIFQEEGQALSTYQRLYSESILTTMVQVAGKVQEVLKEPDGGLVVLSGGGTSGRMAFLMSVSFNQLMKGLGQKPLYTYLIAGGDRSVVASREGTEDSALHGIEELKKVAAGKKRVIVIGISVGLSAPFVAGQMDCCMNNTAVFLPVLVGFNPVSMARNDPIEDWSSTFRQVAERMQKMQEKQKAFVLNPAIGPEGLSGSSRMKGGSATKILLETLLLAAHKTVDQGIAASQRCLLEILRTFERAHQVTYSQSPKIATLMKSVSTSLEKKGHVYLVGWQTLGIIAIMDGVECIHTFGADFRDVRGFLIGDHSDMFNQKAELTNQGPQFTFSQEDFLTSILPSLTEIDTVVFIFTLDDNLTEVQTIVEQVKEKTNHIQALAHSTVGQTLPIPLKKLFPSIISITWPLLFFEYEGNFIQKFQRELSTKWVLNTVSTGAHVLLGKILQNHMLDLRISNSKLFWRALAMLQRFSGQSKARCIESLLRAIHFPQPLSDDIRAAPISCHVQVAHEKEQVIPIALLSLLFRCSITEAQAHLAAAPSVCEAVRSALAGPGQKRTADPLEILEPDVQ
Chain of Arylsulfatase A (Homo sapiens) (P15289 whole entry, looked up): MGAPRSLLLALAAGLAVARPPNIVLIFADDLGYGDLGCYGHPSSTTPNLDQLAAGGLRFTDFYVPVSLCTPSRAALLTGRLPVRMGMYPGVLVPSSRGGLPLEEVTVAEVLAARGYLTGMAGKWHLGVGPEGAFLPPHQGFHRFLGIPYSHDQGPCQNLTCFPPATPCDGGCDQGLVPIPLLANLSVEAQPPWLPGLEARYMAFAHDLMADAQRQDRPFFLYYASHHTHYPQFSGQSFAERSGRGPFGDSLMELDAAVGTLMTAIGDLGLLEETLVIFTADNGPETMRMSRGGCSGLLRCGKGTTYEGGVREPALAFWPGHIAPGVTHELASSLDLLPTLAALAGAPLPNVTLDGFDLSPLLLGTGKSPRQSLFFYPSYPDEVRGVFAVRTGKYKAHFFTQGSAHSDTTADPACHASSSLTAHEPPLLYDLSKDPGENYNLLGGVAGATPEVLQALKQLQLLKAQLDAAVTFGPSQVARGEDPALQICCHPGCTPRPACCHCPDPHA

Turning to `CN(C)c1nc(N)c(C(=O)N=C(N)N)nc1Cl`, the Potency entry in assay [1], in assay [2], in assay [3], in assay [4] and in assay [6] was “inactive” each time. Moreover, the result in assay [5] was inactive. The max response in assay [7] was 11%.
Regarding `CN(C)C(N)=NCCC[C@H](N)C(=O)O`, the Potency entry in assay [1], in assay [2], in assay [3], in assay [4], in assay [6] and in assay [8] was “inactive” each time. Moreover, the outcome in assay [5] was inactive. In assay [7], the max response was -2.52%.
Regarding `OC[C@H]1O[C@@H](n2cnc3c(NC4CCCC4)ncnc32)[C@H](O)[C@@H]1O`, the Potency result in assay [1], in assay [2], in assay [3], in assay [4], in assay [6] and in assay [8] was “inactive” throughout. Moreover, the outcome in assay [5] was inactive. Also, the max response in assay [7] was -3.53%.
With `CCOC(=O)C1=C(C)NC(C)=C(C(=O)OCC)C1c1c(F)c(F)c(F)c(F)c1F`, the Potency entry in assay [1], in assay [2], in assay [4], in assay [6] and in assay [8] was “inactive” in each case. Moreover, in assay [3], the Potency was 4110 nM (active). Moreover, the result in assay [5] was inactive. Moreover, in assay [7], the max response was 17%.
For the compound `CC(N)C(=O)OC(C)(C)Cc1ccc(Cl)cc1` (stereo not drawn), the Potency entry in assay [1], in assay [2], in assay [3], in assay [4] and in assay [6] was “inactive” in each case. Further, in assay [5], the result was inactive. The max response in assay [7] is 11% and 11.7%.
For the compound `CCCCCCCCCCCCCCCCCC(=O)NCC(COP(=O)([O-])OCC[N+](C)(C)C)OCC` (stereo not drawn), the Potency entry in assay [1], in assay [2], in assay [3], in assay [4], in assay [6] and in assay [8] was “inactive” in each case. Moreover, the result in assay [5] was inactive. Also, the max response in assay [7] is 4.32%.
As for `O=C(O)CCCC[C@@H]1CCSS1`, the Potency result in assay [1], in assay [2], in assay [3], in assay [4], in assay [6] and in assay [8] was “inactive” in each case. Also, the result in assay [5] was inactive. The max response in assay [7] was 7.49%.
As to `O=[N+]([O-])c1ccc(CSc2ncnc3c2ncn3[C@@H]2O[C@H](CO)[C@@H](O)[C@H]2O)cc1`, the Potency result in assay [1], in assay [2], in assay [3], in assay [4] and in assay [8] was “inactive” throughout. The result in assay [5] was inactive. For the same compound, in assay [7], the max response is 17.7%.
In the case of `O=C(O)[C@@H]1C[C@H](C(=O)O)N1`, the Potency result in assay [1], in assay [2], in assay [3], in assay [4] and in assay [6] was “inactive” each time. Further, in assay [5], the outcome was inactive. The max response in assay [7] was -2.93%.
Consider `O=C(c1ccc(OCCCc2cnc[nH]2)cc1)C1CC1`, for which the Potency entry in assay [1], in assay [2], in assay [3], in assay [6] and in assay [8] was “inactive” each time. In addition, the result in assay [5] was inactive. In addition, in assay [7], the max response is 42%.
Take `O=C(O)/C=C/C(O)c1ccc(Cl)cc1` (stereo not drawn): the Potency entry in assay [1], in assay [2], in assay [3] and in assay [4] was “inactive” in each case. The outcome in assay [5] was inactive. Also, in assay [7], the max response was -3.84% and 16.6%.
In the case of `Cc1cc(NC2CCCCC2)nc(-n2nc(C)cc2C)n1`, the Potency result in assay [1], in assay [2], in assay [3], in assay [4] and in assay [8] was “inactive” in each case. In addition, the result in assay [5] was inactive. In assay [7], the Potency is 1180 nM (active).

Source of the values: PubChem BioAssay (NCATS).
